Bioassay records as filed in PubChem BioAssay.
RGS4-Gao reg: human RGS4-Galphao interaction regulation; P09471; hit rate 0.33% among 220,000; Multiplexed bead flow cytometry, RGS4-Galphao binding; actives lie on both sides; binding response (% of control), % at 10 µM; in the data active means binding response below about 49% or above about 150%; inactive means in between;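 further: fluorescent Galphao activated with aluminum fluoride binding bead-coupled RGS4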
RGS16-Gao HTS: modulates binding between human RGS16 and Galphao | O15492+P09471 | bead-based flow cytometry RGS16-Galphao binding, fluorescence; actives lie on both sides | binding response (% of control), % at 10 µM | hit rate 0.38% among 220,000;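 further: Galphao activated by GDP with aluminum fluoride before binding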
Target sequence (O15492 whole entry, looked up): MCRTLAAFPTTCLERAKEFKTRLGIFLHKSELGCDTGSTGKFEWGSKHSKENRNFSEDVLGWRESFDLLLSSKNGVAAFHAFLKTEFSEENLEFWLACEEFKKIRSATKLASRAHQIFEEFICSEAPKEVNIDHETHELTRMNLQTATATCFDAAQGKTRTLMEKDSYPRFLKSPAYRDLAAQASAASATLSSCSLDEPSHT
Target sequence (P09471 whole entry, looked up): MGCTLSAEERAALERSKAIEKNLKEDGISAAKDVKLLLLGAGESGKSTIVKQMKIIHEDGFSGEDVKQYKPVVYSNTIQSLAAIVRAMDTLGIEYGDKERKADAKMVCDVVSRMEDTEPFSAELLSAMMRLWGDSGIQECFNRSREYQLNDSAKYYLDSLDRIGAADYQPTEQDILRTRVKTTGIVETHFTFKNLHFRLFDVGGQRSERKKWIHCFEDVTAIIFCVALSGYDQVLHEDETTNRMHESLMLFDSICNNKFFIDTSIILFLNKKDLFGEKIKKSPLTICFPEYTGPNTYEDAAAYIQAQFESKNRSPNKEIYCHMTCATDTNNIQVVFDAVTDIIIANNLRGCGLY
Avidin bead fluor: compound fluoresces at 488/530 nm on avidin beads | compound fluorescence 488/530 nm, flow cytometry; active compounds read high | hit rate 0.38% among 220,000 | fluorescence (KMESF) at 10 µM; in the data active means fluorescence above about 47
RGS8-Gao: modulates binding of RGS8 to human Galphao. P09471. multiplexed bead flow cytometry; actives lie on both sides. response (percent of control binding), % at 10 µM. hit rate 0.34% among 220,000; in the data active means response below about 60% or above about 140%; inactive means in between;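 further: Galphao activated as the GDP aluminium fluoride complex binding bead-coupled RGS8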
GSH bead fluor: GSH bead compound fluorescence profile. GSH beads flow cytometry, compound fluorescence 488/530 nm; active compounds read high. fluorescence (KMESF) at 10 µM. hit rate 0.25% among 190,000. AID 1776; in the data active means fluorescence above about 89;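 further: glutathione beads carrying GST-tagged Bcl family fusion proteins plus one bare bead set; values are compound well signal with DMSO vehicle wells as background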
RGS7-Gao reg: regulators of human RGS7-Galphao interaction | hit rate 0.35% among 220,000 | binding response (% of control), % at 10 µM | Multiplexed bead flow cytometry, RGS7-Galphao binding; actives lie on both sides | P09471; in the data active means binding response below about 49% or above about 150%; inconclusive means no clear call, values can overlap the other calls; inactive means in between;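 further: fluorescent Galphao held in activated GDP-AlF4 state binding bead-coupled RGS7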
RGS4-Gao HTS: RGS4-Galphao interaction regulator (human); shares compounds with RGS16-Gao HTS; multiplexed bead flow cytometry, RGS–Galpha-o binding; RGS4–Galpha-o binding response, % at 10 µM; hit rate 99% among 1,600; AID 1504;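 further: fluorescently labeled Galpha-o bound to GDP with aluminium fluoride binding biotinylated RGS beads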
Target sequence (P09471 whole entry, looked up): as above
Target sequence (P49798 whole entry, looked up): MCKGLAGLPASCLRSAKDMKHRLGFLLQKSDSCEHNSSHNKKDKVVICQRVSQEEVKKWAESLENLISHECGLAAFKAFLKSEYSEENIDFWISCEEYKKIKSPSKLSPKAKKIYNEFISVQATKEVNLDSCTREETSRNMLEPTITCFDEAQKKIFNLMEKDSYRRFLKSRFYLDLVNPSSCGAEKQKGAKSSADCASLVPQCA
Biotin-avidin: interferes with biotinylated probe binding to avidin beads. 1,700 tested, under 10 active. AID 1783. shares compounds with RGS16-Gao HTS. inhibition, % at 10 µM. streptavidin beads, fluorescein-biotin binding, flow cytometry;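 active means inhibition above 50%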;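 further: median green fluorescence of gated singlet beads compared with DMSO control wells; 0% = DMSO wells and 100% = complete loss of bead fluorescence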
RGS8-Gao single: RGS8-Galphao interaction regulation, single point confirmation; shares compounds with RGS16-Gao HTS; bead-based flow cytometry RGS8-Galphao binding, fluorescence; actives lie on both sides; binding response (% of control), % at 10 µM; hit rate 3% among 1,700; in the data active means binding response below about 72% or above about 130%; inactive means in between;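 further: Galphao activated as GDP AlF4 complex before binding bead RGS8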
RGS7-Gao confirm: RGS7-Galphao interaction regulation, single point confirmation; hit rate 7.8% among 1,700; shares compounds with RGS16-Gao HTS; response (percent of control binding), % at 10 µM; bead-based flow cytometry RGS7-Galphao binding; actives lie on both sides; in the data active means response below about 75% or above about 130%; inactive means in between;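 further: fluorescent Galphao activated with GDP and aluminum fluoride binding bead-coupled RGS7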
RGS16-Gao conf: confirmation of regulators of human RGS16-Galphao interaction; shares compounds with RGS16-Gao HTS; bead-based flow cytometry, RGS16-Galphao binding; actives lie on both sides; response (% of control binding), % at 10 µM; hit rate 4% among 1,700; AID 1838; in the data active means response below about 74% or above about 130%; inactive means in between;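 further: Galphao activated as the GDP aluminium fluoride complex binding bead-coupled RGS16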
RGS4-Gao single: confirmation of regulators of human RGS4-Galphao interaction | AID 1840 | binding response (% of control), % at 10 µM | shares compounds with RGS16-Gao HTS | hit rate 4% among 1,700 | RGS4-Galphao binding, multiplexed bead flow cytometry; actives lie on both sides; in the data active means binding response below about 74% or above about 130%; inactive means in between
RGS19-Gao conf: RGS19-Galphao interaction regulation, single point confirmation | shares compounds with RGS16-Gao HTS | AID 1841 | hit rate 5% among 1,700 | bead-based flow cytometry RGS19-Galphao binding; actives lie on both sides | response (percent of control binding), % at 10 µM; in the data active means response below about 50% or above about 160%; inactive means in between;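 further: 100% = no compound control and 0% = blank background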
Active calls of the source: *; i = inactive; ? = inconclusive; · = no result given; [ ] = remark or other dose. This is a sample that favours compounds with a hit; in the whole collection about 1.2% have one here. Unless noted, how the calls were made is not given here.

SMILES | RGS4-Gao reg | RGS16-Gao HTS | Avidin bead fluor | RGS8-Gao | GSH bead fluor | RGS7-Gao reg | RGS4-Gao HTS | Biotin-avidin | RGS8-Gao single | RGS7-Gao confirm | RGS16-Gao conf | RGS4-Gao single | RGS19-Gao conf
NS(=O)(=O)c1ccc(NC(=O)c2ccc(-c3ccccc3)cc2)cc1 | 98.3 | 101.2 | 10 | 99.9 | 57 | 100.3 | · | · | · | · | · | · | ·
O=C(CCCOc1ccc(Cl)cc1Cl)Nc1ccncc1 | · | · | · | · | 40 | · | · | 0.1 | 104.3 | 95.7 | 106.1 | 100.9 | 99.1
COCC1CCN(Cc2cn(-c3ccccc3F)nc2-c2cc(C)sc2C)CC1 | 105.5 | 106.4 | 9 | 105.5 | 52 | 107.6 | · | · | · | · | · | · | ·
CCn1c(Cc2ccccc2)nnc1SCC(=O)Nc1ccc(C)cc1 | 97.2 | 107.6 | 5 | 100.1 | 16 | 100.4 | · | · | · | · | · | · | ·
CCc1nnc(SCc2ccc(OC)c(Br)c2)n1N | 40.5* | 33.4 | 15 | 43.8* | 24 | 35.4* | · | -2.2 | 105.3 | 100.9 | 110.3 | 100.7 | 104.5
CC(C)NCC1CCc2cc(CO)c([N+](=O)[O-])cc2N1 (stereo unspecified) | 113.2 | 118.4 | 5 | 120.7 | · | ? | · | · | · | · | · | · | ·
C#CCSc1nnc(-c2ccccc2)c(=O)[nH]1 | 21.0* | 10.3* | 1 | 12.8* | 13 | 17.0* | · | -1.7 | 101.3 | 89.9 | 99.0 | 97.0 | 80.2
COc1ccc(S(=O)(=O)N(C)C)cc1NC(C)C(=O)Nc1cccc(C#N)c1 (stereo unspecified) | 101 | 108 | 20 | 102 | 9 | 101 | · | · | · | · | · | · | ·
COc1ccccc1NS(=O)(=O)c1ccc(O)c(C(=O)OCC(=O)N2c3ccccc3CC2C)c1 (stereo unspecified) | 96.9 | 99.1 | 13 | 100.9 | 10 | ? | · | · | · | · | · | · | ·
COc1ccc(S(=O)(=O)N2CCN(C(=O)COc3ccc4c(C)cc(=O)oc4c3)CC2)cc1 | 105.4 | 100.3 | 10 | 103.4 | 11 | 100.8 | · | · | · | · | · | · | ·
CCCCn1nnc(NC(=O)c2cc3ccccc3o2)n1 | 134.2 | 425.5 | 4 | 147.8*[activator] | 33 | 126.9 | 134.2* | 1.0 | 110.1 | 119.0 | 111.2 | 114.6 | 105.9
C/C(CC(=O)Nc1ccc2c(c1)OCO2)=N\NC(=O)C(c1ccccc1)c1ccccc1 | 87.0 | 15.0* | 1 | 67.5 | 13 | 85.6 | 87.0* | 0.0 | 106.8 | 103.5 | 108.3 | 102.3 | 108.2
CC(C)CC(NC(=O)C(NC(=O)C(Cc1ccc(OCc2ccccc2)cc1)NC(=O)OC(C)(C)C)C(C)C)C(N)=O (stereo unspecified) | 104.1 | 182.9*[activator] | 10 | 116.4 | 13 | 107.8 | 104.1* | -0.8 | 100.8 | 93.3 | 100.5 | 98.2 | 94.8
CCCc1cc(-c2nc(-c3ccc(Br)cc3)cs2)ccn1 | 82.7 | -6.4* | 5 | 68.3 | 7 | 75.5 | 82.7* | -0.8 | 100.5 | 97.3 | 98.0 | 99.3 | 105.4
COc1ccc(NC(=O)CN2CCN(CC(=O)Nc3ccc4c(c3)OCO4)CC2)cc1 | 94.1 | 98.9 | 4 | 97.9 | 35 | 95.6 | · | · | · | · | · | · | ·
CCN1CC(CN(C)Cc2nc(Cc3ccccc3)no2)CC1=O (stereo unspecified) | 98.8 | 104.4 | 7 | 98.8 | 15 | 98.7 | · | · | · | · | · | · | ·
CCNC(=O)c1ccccc1NC(=O)c1cccc(S(=O)(=O)N2CCOCC2)c1 | -14.3* | -4.5* | -3 | 6.6* | 22 | -3.6* | · | 0.1 | 102.0 | 104.0 | 102.5 | 101.2 | 100.8
CC(C)(C)C(=O)Nc1nc2ccc(S(C)(=O)=O)cc2s1 | 100.8 | 101.2 | 25 | 99.4 | 8 | 100.1 | · | · | · | · | · | · | ·
Cc1ccc(C(=O)NNC2=NCCC2)cc1 | 98.1 | 96.8 | 6 | 97.3 | 38 | 101.9 | · | · | · | · | · | · | ·
CN(C(=O)Cn1cc(C(F)(F)F)ccc1=O)c1c(N)n(Cc2ccccc2)c(=O)[nH]c1=O | 101.8 | 98.6 | 6 | 98.4 | · | ? | · | · | · | · | · | · | ·
Cc1ccc(NS(=O)(=O)c2ccc(C(=O)N3CCCN(C)CC3)cc2)cc1 | 99.5 | 101.6 | 21 | 96.9 | 12 | 98.6 | · | · | · | · | · | · | ·
C/C(=N\NC(=O)Cc1cccn1C)c1cccs1 | 34.2* | 27.3 | -2 | 29.5* | 21 | 31.2* | · | -1.3 | 102.4 | 103.8 | 102.0 | 103.7 | 106.1
O=C(CSc1nncn1-c1ccccc1)NC1CCCc2ccccc21 (stereo unspecified) | 92.5 | 23.3* | 0 | 69.2 | 11 | 93.5 | 92.5* | -2.3 | 100.9 | 95.1 | 100.3 | 98.5 | 78.5
COc1ccc(CNc2nc3ccccc3n2C)c(O)c1 | 97.7 | 101.7 | 8 | 102.9 | · | ? | · | · | · | · | · | · | ·
c1coc(CNC2CCCCC2)c1 | 96.4 | 90.8 | 6 | 92.7 | 14 | 95.4 | · | · | · | · | · | · | ·
SMILES | RGS4-Gao reg | RGS16-Gao HTS | Avidin bead fluor | RGS8-Gao | GSH bead fluor | RGS7-Gao reg | RGS4-Gao HTS | Biotin-avidin | RGS8-Gao single | RGS7-Gao confirm | RGS16-Gao conf | RGS4-Gao single | RGS19-Gao conf
COc1cccc2c1NC(C(=O)O)C1CC=CC21 (stereo unspecified) | 69.9 | 63.3 | 6 | 54.1* | 6 | 36.2* | 69.9* | 0.1 | 100.4 | 76.0 | 96.4 | 89.3 | 94.4
Cc1cc2cc(CCNC(=O)c3ccc(C)c([N+](=O)[O-])c3)c(=O)[nH]c2cc1C | 3.7* | 5.8 | -3 | 16.5* | 10 | 7.7* | · | 0.2 | 101.5 | 103.3 | 101.5 | 101.5 | 96.1
CCN1C(=O)/C(=C/N2CCc3ccccc3C2)SC1=S | · | · | · | · | · | · | · | 1.6 | 99.3 | 99.2 | 99.0 | 97.2 | 102.1
CN1CCN(CCC(=O)Nc2ccc(Br)cc2)CC1 | 99.7 | 102.5 | 11 | 99.6 | 16 | 98.8 | · | · | · | · | · | · | ·
CCCCCC(=O)NC(=S)Nc1cccc(C(C)=O)c1 | 99.1 | 103.0 | 16 | 101.7 | 17 | 100.5 | · | · | · | · | · | · | ·
COc1cc(NC(=O)CS(=O)(=O)c2ccc(C)cc2)cc(OC)c1OC | 101.7 | 100.7 | 15 | 99.7 | 33 | 101.1 | · | · | · | · | · | · | ·
NS(=O)(=O)c1cccc(NC(=O)Cc2ccc(Cl)c(Cl)c2)c1 | 156.2*[activator] | 150.5 | 12 | 148.1*[activator] | 14 | 167.1*[activator] | · | 0.9 | 100.7 | 97.3 | 101.0 | 100.1 | 87.5
